According to PubChem BioAssay AID686979 (National Center for Advancing Translational Sciences (NCATS), 2013):
About 50,000 (12%) of roughly 420,000 compounds were called active. Another 26% or so got no clear call; they are omitted. Calls come from the whole dose curve; as a rule, active = well fitted inhibition curve with a large enough effect; inconclusive = small, poorly fitted or top-dose-only effect; inactive = flat fitted curve, though single readings scatter. What follows is part of a selection rich in actives, with near analogues and random picks from the rest. Entries that show only a call come without a potency.

assay: qHTS for Inhibitors of human tyrosyl-DNA phosphodiesterase 1 (TDP1): qHTS in cells in presence of CPT; details: chicken DT40 Tdp1-/-;hTDP1 cells + 20 nM CPT, ATP luminescence, 48 h; series mostly up to 46.2 µM; note: nearly all actives have a fitted effect of over 55% in size
In short: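 Chicken DT40 Tdp1-/- cells complemented with human TDP1, 400 cells/well, exposed to compounds plus 20 nM camptothecin for at least 48 h at 37 C; viability read as ATP content by CellTiter-Glo luminescence.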
Potency is the fitted concentration of half-maximal effect.

| Structure (SMILES) | Potency | activity change, negative = growth inhibition |
| --- | --- | --- |
| CS(=O)(=O)c1ccc2nc(NC(=O)C3C4C=CC(C4)C3C(=O)O)sc2c1 (configuration not stated) | inactive |  |
| O=C(OCC(=O)c1cccs1)c1ccc([N+](=O)[O-])o1 | inactive |  |
| Cc1ccc(CNC(=O)CCC(=O)N2Cc3ccccc3Oc3ncccc32)cc1 | inactive |  |
| Cc1ccc(OCC(=O)Nc2ccc3oc(=O)ccc3c2)cc1C | inactive |  |
| COc1ccc(OC)c(NC(=O)c2cc(-c3cc(F)ccc3OCC3CCCO3)n[nH]2)c1 (configuration not stated) | 8.2 µM (active) |  |
| O=C(c1cccc(Cl)c1)N1CCN(CCc2ccncc2)CC1 | inactive |  |
| COc1ccc(CN(C)CCn2cc(C(=O)N3CCSCC3)nn2)cc1C | inactive |  |
| CCOC(=O)C1CCN(S(=O)(=O)c2cc(F)ccc2OC)CC1 | inactive |  |
| CC(C)N(C(=O)CSc1nnc(NC2CC2)s1)c1ccccc1 | inactive |  |
| Cc1cc(C(=O)OCC(=O)NCc2ccco2)c(C)n1-c1ccccc1 | 2.31 µM (active) |  |
| N#Cc1c(-c2ccccc2)nc(SCc2cccc(C(F)(F)F)c2)[nH]c1=O | inactive |  |
| COCC1CCN(C(=O)C2CCC(=O)N(CC3CCCCC3)C2)CC1 (configuration not stated) | inactive |  |
| CC1CC(C)CN(S(=O)(=O)c2ccc(C(=O)NN3CCOCC3)cc2)C1 (configuration not stated) | inactive |  |
| Cc1ccc2c(NC(=O)C3CC3)cccc2n1 | inactive |  |
| CC1CN(C(=S)Nc2cccc(F)c2)CC(C)O1 (configuration not stated) | inactive |  |
| CCc1nc2onc(C)c2c(=O)n1CC(=O)O | inactive |  |
| Cc1cc(=O)oc2c3c(cc(OCC(=O)NCCC(=O)N[C@@H](C)C(=O)O)c12)OC(C)(C)CC3 | inactive |  |
| CN(C)C(CNC(=O)c1ccc(OCc2cn3ccccc3n2)cc1)c1ccco1 (configuration not stated) | inactive |  |
| CCOc1cc(-c2cc(-c3ccc(NC(C)=O)cc3)nc(N)c2C#N)ccc1O | 18.4 µM (active) |  |
| CC(C)CN1C(=O)CN(S(C)(=O)=O)CC1(C)C(=O)NCc1ccccc1 (configuration not stated) | inactive |  |
| CCOc1ccc(S(=O)(=O)N(CC(=O)NCCSCc2ccc(C)cc2)c2ccccc2)cc1 | inactive |  |

| Structure (SMILES) | Potency | activity change, negative = growth inhibition |
| --- | --- | --- |
| O=C(O)c1cc([N+](=O)[O-])c(Nc2cccc3ccccc23)c([N+](=O)[O-])c1 | inactive |  |
| COc1ccc(/C=C/c2noc(-c3ccccc3O)n2)cc1OC | inactive |  |
| O=C(Nc1cccc(Cl)c1)C1CCCN(c2cnccn2)C1 (configuration not stated) | inactive |  |
| CO/N=C(\C(=O)N[C@@H]1C(=O)N2C(C(=O)O)=CCS[C@H]12)c1csc(N)n1 | inactive |  |
| COCCN(C(=O)C(C)C)c1nnc(-c2ccc(C(C)(C)C)cc2)s1 | 20.6 µM (active) |  |
| COc1ccccc1OCCC(=O)OCC(=O)NCc1ccccc1 | inactive |  |
| O=C(O)CCn1c(Cc2ccccc2)nc2ccccc21 | inactive |  |
| C[C@@H]1CN([C@@H](C)CO)C(=O)c2cc(Br)cnc2O[C@@H]1CN(C)C(=O)C1CCCCC1 | inactive |  |
| O=C1Cc2cc(S(=O)(=O)Nc3cccc(F)c3)ccc2N1 | inactive |  |
| O=C(CCc1ccccc1Cl)Nc1ccc(S(=O)(=O)Nc2nccs2)cc1 | inactive |  |
| Cc1ccnc(NC(=O)c2ccco2)n1 | inactive |  |
| CCOCCCN1C(=O)CN(C2CCCCC2)C(=O)C1c1ccc(OCC)c(OC)c1 (configuration not stated) | inactive |  |
| CCN(Cc1ccccc1)C(=O)c1cn(-c2cccc(OC)c2)c(=O)c2ccccc12 | 18.4 µM (active) |  |
| Oc1ccc(-c2[nH]ncc2-c2nc3ccccc3s2)c(O)c1 | inactive |  |
| CC(=O)Cc1nsc(NC(=O)c2csc3c2CCCC3)n1 | inactive |  |
| COc1ccc(C2/C=C\CN(CC(C)C)CC(=O)N2Cc2ccc(F)cc2)cc1 (configuration not stated) | inactive |  |
| Cn1cc(CCC(=O)NCc2ccc3c(c2)OCO3)c2ccccc21 | inactive |  |
| C/C(=N\NC(=O)c1ccccc1F)c1ccccn1 | 3.26 µM (active) |  |
| CC(Oc1ccccc1[N+](=O)[O-])C(=O)N/N=C/c1ccoc1 (configuration not stated) | inactive |  |
| CC(=O)c1ccc(N2CCN(C(=O)C3CCN(S(=O)(=O)c4ccc5c(c4)CC(C)N5C(=O)C4CC4)CC3)CC2)cc1 (configuration not stated) | 11.6 µM (active) |  |
| COc1cccc(NC(=O)CCNS(=O)(=O)c2ccc3c(c2)oc(=O)n3C)c1 | inactive |  |

| Structure (SMILES) | Potency | activity change, negative = growth inhibition |
| --- | --- | --- |
| COc1cc(OC)cc(C(=O)NNC(=O)CCOc2ccccc2OC)c1 | inactive |  |
| COc1ccccc1-c1ccc(C(=O)N(C)C(C)c2ccon2)c(N2CCN(c3ccccc3F)CC2)n1 (configuration not stated) |  | 15.9% [at 9.04 µM] (inactive) |
| Cc1cccc(-c2cnc(C(O)c3ccc4ccccc4c3)[nH]2)c1 (configuration not stated) | 20.6 µM (active) |  |
| Cc1cc(Nc2ccc(N3CCOCC3)cc2)c2cccc(C)c2n1 | inactive |  |
| Cc1ccsc1C(C(=O)NC1CCCCC1)N(C(=O)Cc1cccs1)C1CC1 (configuration not stated) | 20.6 µM (active) |  |
| Cn1c(=O)c2c(ncn2CC(COCc2ccccc2Cl)OCc2ccccc2Cl)n(C)c1=O (configuration not stated) | 25.9 µM (active) |  |
| COc1ccc(CNC(=O)COC(=O)C(CCSC)N2C(=O)c3ccccc3C2=O)cc1 (configuration not stated) | inactive |  |
| Cc1ccc(C)c(-n2cc(CN3CCN(C(=O)c4ncn[nH]4)CC3)c(-c3ccccc3)n2)c1 | inactive |  |
| COc1ccc(S(=O)(=O)c2c[nH]c(=S)[nH]c2=O)cc1Cl | inactive |  |
| CN(C)CCN(C(=O)CN1C(=O)c2ccccc2C1=O)c1nc2cc3c(cc2s1)OCCO3 | inactive |  |
| C/C=C1\C2C=C(C)CC1(N)c1ccc(=O)[nH]c1C2 (configuration not stated) |  | -4.72% [at 92.5 µM] (inactive) |
| Cc1cccc[n+]1CC(=O)c1ccccc1 | inactive |  |
| Cc1nn(-c2ccccc2)c(C)c1NC(=O)COc1ccc(Cl)cc1Cl | 16.4 µM (active) |  |
| COc1ccc(C(=O)OCC(=O)c2ccc(Cl)s2)c(OC)c1OC | inactive |  |
| CC(C)(C)c1ccc(C(CC(=O)O)NS(=O)(=O)Cc2ccccc2)cc1 (configuration not stated) | inactive |  |
| O=C1C=CC(=O)N1c1ccc(N2CCCCC2)cc1 | 1.16 µM (active) |  |
| O=C(NNC(=O)c1ccc(Cl)nc1)c1ccc(Br)cc1 | inactive |  |
| CCC(=O)Oc1cccc(C(=O)Nc2ccc(-c3nnc(-c4ccco4)o3)cc2)c1 | 6.51 µM (active) |  |
| N#Cc1cccc(NC(=O)CN2CCCCCC2)c1 | inactive |  |
| CCc1nc2ccc(C(=O)N(C)CCN(C)C)cn2c1N(CC)CCOC | inactive |  |
